Test results from PubChem BioAssay (Tox21).
Several values for one entry are separate records, joined by “and”; a condition that tells them apart may be missing. Identical values can stand only once. Records with an inconclusive call do not appear. Some structures have more than one record in an assay (separate samples or runs), and their calls can disagree. Activity calls are given as the source filed them. Unless noted, calls come from the whole dose curve; as a rule, active = well fitted curve in the direction sought with a large enough effect in the repeat runs; inconclusive = weak or mixed curves; inactive = no such curve, though single readings can be large; an effect the other way counts as inactive or inconclusive.

Key:
[1] = qHTS assay to identify aromatase inhibitors - cell viability counter screen (AID 743084);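 note: cells stimulated with testosterone during compound exposure; nearly all actives have a fitted effect of over 55% in size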; note: potency is the fitted concentration of half-maximal effect
[2] = target: Aryl hydrocarbon receptor (Homo sapiens) (UniProt P35869); assay: qHTS assay to identify small molecule that activate the aryl hydrocarbon receptor (AhR) signaling pathway (AID 743085); note: nearly all actives have a fitted effect of over 15% in size; note: potency is the fitted concentration of half-maximal effect;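 for activation: HG2L7.5c1 human HepG2 liver cells with stably integrated DRE-driven firefly reporter; series mostly up to about 70 µM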
Sequence of Aryl hydrocarbon receptor (Homo sapiens) (P35869 whole entry, looked up): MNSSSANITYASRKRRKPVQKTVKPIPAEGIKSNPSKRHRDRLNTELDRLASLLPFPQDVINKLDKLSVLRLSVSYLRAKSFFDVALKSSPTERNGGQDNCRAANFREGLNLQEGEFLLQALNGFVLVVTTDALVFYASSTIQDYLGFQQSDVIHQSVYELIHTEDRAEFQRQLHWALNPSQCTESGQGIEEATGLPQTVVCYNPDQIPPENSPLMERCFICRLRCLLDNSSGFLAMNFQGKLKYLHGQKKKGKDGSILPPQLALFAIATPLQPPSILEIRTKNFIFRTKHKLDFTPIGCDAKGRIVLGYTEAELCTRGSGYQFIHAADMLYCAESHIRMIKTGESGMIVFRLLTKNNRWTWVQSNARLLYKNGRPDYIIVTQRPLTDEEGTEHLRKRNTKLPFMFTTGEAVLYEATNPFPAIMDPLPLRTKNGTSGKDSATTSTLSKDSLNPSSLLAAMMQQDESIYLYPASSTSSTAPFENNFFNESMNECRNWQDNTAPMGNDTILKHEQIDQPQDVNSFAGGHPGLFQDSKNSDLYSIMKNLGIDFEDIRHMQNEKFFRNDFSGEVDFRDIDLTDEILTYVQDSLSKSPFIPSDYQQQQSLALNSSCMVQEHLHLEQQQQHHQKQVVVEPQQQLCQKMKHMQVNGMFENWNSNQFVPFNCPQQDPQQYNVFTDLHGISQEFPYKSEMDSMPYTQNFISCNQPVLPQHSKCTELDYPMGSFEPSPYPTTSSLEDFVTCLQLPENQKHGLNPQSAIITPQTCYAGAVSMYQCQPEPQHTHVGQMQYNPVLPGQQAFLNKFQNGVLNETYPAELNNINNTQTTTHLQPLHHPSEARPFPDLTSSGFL
Outline: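 Compounds were tested in HepG2 hepatocellular carcinoma cells harbouring a stably integrated luciferase gene under control of 20 DREs. Increased reporter signal after 24 h treatment at 37C was taken as AhR activation.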

[3] = qHTS assay to identify small molecule that activate the aryl hydrocarbon receptor (AhR) signaling pathway - cell viability counter screen (AID 743086);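 note: HepG2 liver cells carrying the AhR DRE luciferase reporter; series mostly up to about 70 µM; nearly all actives have a fitted effect of over 45% in size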
Outline: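 HepG2-AhR-luc (HG2L7.5c1) cells, 4000/well, were preincubated 5 h at 37C, exposed to compound in qHTS format for 24 hr at 37C, then given CellTiter-Fluor for 30 min; viability was read as fluorescence in the reporter wells.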

[4] = target: Peroxisome proliferator-activated receptor gamma (Homo sapiens) (UniProt P37231); assay: qHTS assay to identify small molecule agonists of the peroxisome proliferator-activated receptor gamma (PPARg) signaling pathway (AID 743094; active = well fitted activation curve with a large enough effect in the signal ratio in the repeat runs, not every such curve was filed as active; the % refers to the signal ratio)
Sequence of Peroxisome proliferator-activated receptor gamma (Homo sapiens) (P37231 whole entry, looked up): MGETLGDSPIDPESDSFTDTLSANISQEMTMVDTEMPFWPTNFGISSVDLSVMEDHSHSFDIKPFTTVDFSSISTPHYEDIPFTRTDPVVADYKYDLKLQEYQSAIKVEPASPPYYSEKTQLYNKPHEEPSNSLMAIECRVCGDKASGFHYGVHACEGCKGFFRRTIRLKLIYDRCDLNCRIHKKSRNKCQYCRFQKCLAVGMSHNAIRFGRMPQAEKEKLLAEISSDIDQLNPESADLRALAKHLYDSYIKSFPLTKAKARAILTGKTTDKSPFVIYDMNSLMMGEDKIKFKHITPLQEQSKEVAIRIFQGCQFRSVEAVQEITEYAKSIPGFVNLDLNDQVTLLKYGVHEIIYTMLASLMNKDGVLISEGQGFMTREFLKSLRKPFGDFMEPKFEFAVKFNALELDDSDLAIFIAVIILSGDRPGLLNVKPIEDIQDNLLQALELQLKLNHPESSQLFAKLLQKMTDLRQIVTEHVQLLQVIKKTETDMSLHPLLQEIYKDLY
Outline: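 GeneBLAzer PPARg UAS-bla HEK293H cells carrying a stably integrated beta-lactamase reporter were pre-incubated 5 h at 37C, then exposed to compounds in DMSO for 17 h at 37C; LiveBLAzer B/G FRET substrate was added for 1 h at room temperature and fluorescence read.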

[5] = target: Peroxisome proliferator-activated receptor gamma (Homo sapiens) (UniProt P37231); assay: qHTS assay to identify small molecule antagonists of the peroxisome proliferator-activated receptor gamma (PPARg) signaling pathway (AID 743191; calls by dose curve; note: series mostly up to about 63 µM; nearly all actives have a fitted effect of over 30% in size)
Outline: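 GeneBLAzer PPARg UAS-bla HEK293H cells carrying a UAS-driven beta-lactamase reporter were plated at 3000 cells/well, preincubated 5 h at 37C, then given compound for 17 h at 37C; LiveBLAzer B/G FRET substrate was read after 1 h at room temperature.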

[6] = qHTS assay to identify small molecule antagonists of the peroxisome proliferator-activated receptor gamma (PPARg) signaling pathway - cell viability counter screen (AID 743194); note: nearly all actives have a fitted effect of over 55% in size
Outline: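 PPARg-UAS-bla HEK293H cells were plated, rested 5 h at 37 C, then treated with compounds plus rosiglitazone (50 nM final) for 17 h at 37 C; viability was then read by CellTiter-Glo luminescence after 30 min at room temperature.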

[7] = qHTS assay for small molecule agonists of the antioxidant response element (ARE) signaling pathway (AID 743202; active = well fitted activation curve with a large enough effect in the signal ratio in the repeat runs, not every such curve was filed as active; the % refers to the signal ratio)
Outline: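 Compounds delivered in DMSO to ARE-bla HepG2 cells (2,000 cells/well, pre-incubated 5 h) and left 16 h at 37 C. LiveBLAzer B/G FRET substrate then added for 2 h at RT before fluorescence reading.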

[8] = qHTS assay for small molecule agonists of the antioxidant response element (ARE) signaling pathway - cell viability counter screen (AID 743203; calls by dose curve; note: nearly all actives have a fitted effect of over 55% in size)
Outline: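 CellSensor ARE-bla HepG2 cells, 2,000 per well, rested 5 hrs at 37C/5% CO2, then exposed to compound in DMSO for 16 hrs; viability read as CellTiter-Glo luminescence after 30 min at room temperature, in the reporter wells.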

[9] = qHTS assay for small molecule activators of the heat shock response signaling pathway - cell viability counter screen (AID 743209); note: nearly all actives have a fitted effect of over 50% in size
Outline: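 CellSensor HSE-bla HeLa cells, plated overnight at 37 C/5% CO2, were exposed to compounds in DMSO for 5 h at 37 C. Viability was then read in the same wells by CellTiter-Glo luminescence after 30 min at room temperature.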

[10] = qHTS assay for small molecule activators of the heat shock response signaling pathway (AID 743210; active = well fitted activation curve with a large enough effect in the signal ratio in the repeat runs, with a control signal flat, not every such curve was filed as active; the % refers to the signal ratio;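 note: HeLa cells with beta-lactamase reporter driven by heat shock elements; series mostly up to about 63 µM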)
Outline: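 Reporter gene assay: HeLa cells stably bearing an HSE-bla construct, compound treatment 5 h at 37 C, LiveBLAzer substrate 2.5 h at RT, fluorescence intensity.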

[11] = qHTS assay to identify small molecule agonists of the peroxisome proliferator-activated receptor delta (PPARd) signaling pathway - cell viability counter screen (AID 743211); note: nearly all actives have a fitted effect of over 55% in size
Outline: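 Counter screen for cytotoxicity run in parallel with the PPARd reporter screen. Beta-lactamase reporter HEK293H cells exposed to compounds 17 h; ATP-based CellTiter-Glo luminescence quantified viability.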

[12] = qHTS assay to identify small molecule antagonists of the peroxisome proliferator-activated receptor delta (PPARd) signaling pathway - cell viability counter screen (AID 743213); note: nearly all actives have a fitted effect of over 50% in size
Outline: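 Luminescence from CellTiter-Glo, added after the bla read and incubated 30 min at room temperature, gives viability of HEK293H PPARd-bla cells exposed to compounds for 17 h at 37 C with 300 nM L165041.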

[13] = target: Peroxisome proliferator-activated receptor delta (Homo sapiens) (UniProt Q03181); assay: qHTS assay to identify small molecule antagonists of the peroxisome proliferator-activated receptor delta (PPARd) signaling pathway (AID 743215; active = well fitted inhibition curve with a large enough effect in the signal ratio in the repeat runs, not every such curve was filed as active; the % refers to the signal ratio;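 note: cells stimulated with agonist L165041 at 300 nM final during compound exposure; series mostly up to about 62 µM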)
Sequence of Peroxisome proliferator-activated receptor delta (Homo sapiens) (Q03181 whole entry, looked up): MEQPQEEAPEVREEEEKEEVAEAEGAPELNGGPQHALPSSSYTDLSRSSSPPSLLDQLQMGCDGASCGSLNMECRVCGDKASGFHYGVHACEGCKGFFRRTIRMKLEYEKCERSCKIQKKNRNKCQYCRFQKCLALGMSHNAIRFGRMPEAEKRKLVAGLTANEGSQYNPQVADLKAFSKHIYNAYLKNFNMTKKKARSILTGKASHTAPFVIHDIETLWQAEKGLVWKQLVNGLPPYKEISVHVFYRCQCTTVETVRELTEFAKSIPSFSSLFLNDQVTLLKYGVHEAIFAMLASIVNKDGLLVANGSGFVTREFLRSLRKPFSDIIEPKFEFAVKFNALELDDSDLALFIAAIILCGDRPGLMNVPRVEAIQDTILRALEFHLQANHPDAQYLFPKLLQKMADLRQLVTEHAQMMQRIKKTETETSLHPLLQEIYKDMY
Outline: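 PPARd UAS-bla HEK293H cells were pre-incubated 5 h at 37 C, then given test compounds in DMSO plus agonist L165041 (300 nM final). After 17 h at 37 C, beta-lactamase FRET substrate was added; fluorescence read after 2 h at room temperature.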

[14] = target: Bile acid receptor (Homo sapiens) (UniProt Q96RI1); assay: qHTS assay to identify small molecule antagonists of the farnesoid-X-receptor (FXR) signaling pathway (AID 743217; active = well fitted inhibition curve with a large enough effect in the signal ratio in the repeat runs, not every such curve was filed as active; the % refers to the signal ratio)
Sequence of Bile acid receptor (Homo sapiens) (Q96RI1 whole entry, looked up): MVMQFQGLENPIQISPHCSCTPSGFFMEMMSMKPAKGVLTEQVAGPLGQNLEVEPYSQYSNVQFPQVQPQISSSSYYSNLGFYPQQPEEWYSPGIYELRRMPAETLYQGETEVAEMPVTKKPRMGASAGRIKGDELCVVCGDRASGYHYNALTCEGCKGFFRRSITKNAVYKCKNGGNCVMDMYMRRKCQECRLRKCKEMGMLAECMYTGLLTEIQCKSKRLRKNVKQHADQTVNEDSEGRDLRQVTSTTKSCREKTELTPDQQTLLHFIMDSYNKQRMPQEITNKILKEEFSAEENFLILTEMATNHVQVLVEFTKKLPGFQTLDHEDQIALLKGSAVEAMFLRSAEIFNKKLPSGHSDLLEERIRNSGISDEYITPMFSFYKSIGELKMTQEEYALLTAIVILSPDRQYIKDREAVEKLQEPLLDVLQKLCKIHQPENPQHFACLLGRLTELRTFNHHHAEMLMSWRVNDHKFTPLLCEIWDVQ
Outline: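 FXR-UAS-bla HEK 293T cells pre-incubated 5 h at 37 °C, then exposed to compounds with chenodeoxycholic acid (50 uM final) for 16 h at 37 °C. Beta-lactamase reporter read by LiveBLAzer B/G FRET substrate fluorescence after 2 h at room temperature.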

[15] = qHTS assay to identify small molecule agonists of the farnesoid-X-receptor (FXR) signaling pathway - cell viability counter screen (AID 743218); note: nearly all actives have a fitted effect of over 45% in size; note: potency is the fitted concentration of half-maximal effect
Outline: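 FXR-UAS-bla HEK 293T cells, plated 5 h at 37 C, were exposed to compounds for 16 h at 37 C. CellTiter-Glo was then added to the same wells as the bla readout; luminescence read after 30 min at room temperature.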

[16] = target: Bile acid receptor (Homo sapiens) (UniProt Q96RI1); assay: qHTS assay to identify small molecule agonists of the farnesoid-X-receptor (FXR) signaling pathway (AID 743220; active = well fitted activation curve with a large enough effect in the signal ratio in the repeat runs, not every such curve was filed as active; the % refers to the signal ratio)
Outline: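 Beta-lactamase reporter under UAS control in GeneBLAzer FXR HEK 293T cells (5000/well) measured with LiveBLAzer FRET substrate after 2 h at room temperature. Compound exposure lasted 16 h at 37C.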

[17] = qHTS assay to identify small molecule antagonists of the farnesoid-X-receptor (FXR) signaling pathway - cell viability counter screen (AID 743221; active = well fitted cell-killing curve with a large enough effect in the repeat runs, not every such curve was filed as active; note: nearly all actives have a fitted effect of over 50% in size; note: potency is the fitted concentration of half-maximal effect)
Outline: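 Multiplexed counter screen: viability of FXR-bla HEK 293T cells under agonist stimulation by chenodeoxycholic acid (50 uM, final) and test compound for 16 h at 37 C, measured by CellTiter-Glo luminescence in the reporter wells.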

[18] = target: Vitamin D3 receptor (Homo sapiens) (UniProt P11473); assay: qHTS assay to identify small molecule agonists of the vitamin D receptor (VDR) signaling pathway (AID 743222; calls by dose curve)
Sequence of Vitamin D3 receptor (Homo sapiens) (P11473 whole entry, looked up): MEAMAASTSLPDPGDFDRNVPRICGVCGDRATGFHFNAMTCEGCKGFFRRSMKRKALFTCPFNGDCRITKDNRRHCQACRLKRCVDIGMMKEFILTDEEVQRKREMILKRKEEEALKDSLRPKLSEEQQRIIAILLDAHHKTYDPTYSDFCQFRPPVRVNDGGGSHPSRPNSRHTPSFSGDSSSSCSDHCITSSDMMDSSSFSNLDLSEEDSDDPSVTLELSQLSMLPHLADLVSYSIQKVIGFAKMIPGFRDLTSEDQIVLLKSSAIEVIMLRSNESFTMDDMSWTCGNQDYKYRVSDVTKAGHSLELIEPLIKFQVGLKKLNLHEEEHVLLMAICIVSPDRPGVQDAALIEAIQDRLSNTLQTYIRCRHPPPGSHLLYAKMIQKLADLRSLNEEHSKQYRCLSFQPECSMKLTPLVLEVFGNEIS
Outline: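 VDR-bla cells were plated 4 h at 37C/5% CO2, then exposed to compounds in DMSO for 16 h. After LiveBLAzer B/G FRET substrate addition and 2 h at room temperature, beta-lactamase reporter fluorescence was read.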

[19] = target: Vitamin D3 receptor (Homo sapiens) (UniProt P11473); assay: qHTS assay to identify small molecule antagonists of the vitamin D receptor (VDR) signaling pathway (AID 743223; active = well fitted inhibition curve with a large enough effect in the signal ratio in the repeat runs, not every such curve was filed as active; the % refers to the signal ratio)
Outline: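 Cells carrying a VDR-driven beta-lactamase reporter (VDR-bla) were co-treated with compound and 3 nM final 1alpha,25-dihydroxyvitamin D3 for 16 h at 37C; reporter activity was measured as FRET substrate fluorescence after 2 h at room temperature.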

[20] = target: Peroxisome proliferator-activated receptor delta (Homo sapiens) (UniProt Q03181); assay: qHTS assay to identify small molecule agonists of the peroxisome proliferator-activated receptor delta (PPARd) signaling pathway (AID 743212; calls by dose curve)
Outline: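 A PPARd-bla HEK293H line with beta-lactamase under an Upstream Activator Sequence is treated with compounds at 37 C. Substrate loading for 2 h at room temperature precedes the fluorescence measurement.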

Measured: Potency

CC(C)(N)CO
not listed: [20]
inactive: all other assays above

CCCCCC/C(C=O)=C\c1ccccc1
not listed: [20]
inactive: all other assays above

O=c1[nH]c(=O)n([C@H]2CCCO2)cc1F
not listed: [14] | [16] | [18] | [19] | [20]
inactive: all other assays above

CCCCCC1=CCCC1=O
inactive: all assays above

C#CCN(C)Cc1ccccc1
not listed: [14] | [16] | [18] | [19]
inactive: all other assays above

Cc1cc(C)c(C)cc1C
not listed: [19]
inactive: all other assays above

CCCCCCCCCCCCOCCO
not listed: [12] | [13] | [14] | [16] | [18] | [19] | [20]
inactive: all other assays above

CCC(O)OC(O)CC (configuration not stated)
not listed: [12] | [13] | [14] | [16] | [20]
inactive: all other assays above

c1ccc2c(c1)ccc1ccccc12
not listed: [12] | [20]
inactive: all other assays above

CCCCC(CC)CO (configuration not stated)
not listed: [12] | [20]
inactive: all other assays above

CCCCCCCC(=O)OC
not listed: [14] | [16] | [20]
inactive: all other assays above

CC1CCC(C(C)C)C(O)C1 (configuration not stated)
not listed: [10] | [20]
inactive: all other assays above

c1c[nH]cn1
not listed: [7] | [14] | [16] | [20]
inactive: all other assays above

CC[C@H](C)C(=O)O[C@H]1C[C@@H](C)C=C2C=C[C@H](C)[C@H](CC[C@@H]3C[C@@H](O)CC(=O)O3)[C@H]21
inactive and 62 µM (active): [1]
62.5 µM (active) and inactive: [15] | [17]
not listed: [7] | [9] | [11] | [19]
inactive: all other assays above

Cc1ccc(N(C)C)cc1
inactive and 68.6 µM (active): [2]
not listed: [10] | [14] | [16] | [20]
inactive: all other assays above

C[C@H]1C[C@@H]2[C@H]([C@@H](O)C[C@@]3(C)[C@H]2CC[C@]3(O)C(=O)CO)[C@@]2(C)C=CC(=O)C=C12
not listed: [10] | [12] | [14] | [16] | [18] | [19]
inactive: all other assays above

O=C(O)c1cc(C(=O)O)cc(S(=O)(=O)O)c1
not listed: [12] | [20]
inactive: all other assays above
